According to PubChem BioAssay AID686960 (The Scripps Research Institute Molecular Screening Center, 2013):
The other results are listed elsewhere or left out. Activity calls are given as the source filed them. No stated cut-off is given here; in the data, active means IC50 below about 10 µM; inactive means the rest.

Assay: inhibitors of DNA CAG/GTC TO-PRO-1 complex, dose response, counter-screen for rCAG RNA repeat binder project, biochemical, fluorescence, TO-PRO-1 dye (AID 686960)
Conditions: DNA CAG/GTC duplex TO-PRO-1 dye displacement fluorescence

Compound | IC50
CO/N=C(\C(=O)N[C@@H]1C(=O)N2C(C(=O)O)=C(COC(C)=O)CS[C@H]12)c1csc(N)n1 (stereo in doubt) | 9.89 µM (active)
O=C(Cc1ccccc1)Nc1ccc(C(=O)Nc2ccccc2C(=O)O)cc1 | > 29.9 µM (inactive)
Cc1ccc(C(C)C)c(OCCSc2nc3ccccc3n2CC(=O)O)c1 | > 29.9 µM (inactive)
CC(C)c1ccc(CC(=O)N2CCC2(C)C(=O)NS(=O)(=O)c2ccc(C(C)(C)C)cc2)cc1 (stereo unspecified) | > 29.9 µM (inactive)
COc1ccc(Cc2nnc(SCC(=O)Nc3ccc(C)c(Cl)c3)[nH]c2=O)cc1 | 24.2 µM (inactive)
CC1(C(=O)NS(=O)(=O)c2ccc3ccccc3c2)CCN1C(=O)C1(c2ccc(Cl)cc2)CCC1 (stereo unspecified) | 21.2 µM (inactive)
Cc1ccc(S(=O)(=O)N2[C@@H](c3ccc(Br)cc3)C(C(=O)O)=C[C@H]2CC2CCCC2)cc1 | 11.6 µM (inactive)
CC(C)(C)C1C/C(=C/c2ccco2)C(=O)/C(=C/c2ccco2)C1 (stereo unspecified) | > 29.9 µM (inactive)
Cc1noc(NS(=O)(=O)c2ccc(NC(=O)c3oc4ccc(F)cc4c3C)cc2)c1C | 16.5 µM (inactive)
O=C(O)c1ccc(NN=CC2=C(N3CCOCC3)/C(=C/c3ccccc3)CC2)cc1 | 11 µM (inactive)
COc1ccc(C(=O)Nc2cccc(/C=C(/CCC(=O)O)c3nc4ccccc4s3)c2)cc1 | 14.2 µM (inactive)
